Reference: the OligoGym collection

molecular target: SYTL4; experiment: pooled miR-30 sensor sort-seq; sequence = guide strand; settings: shRNA

Sequence | sensor-assay potency score (higher = more potent)
TTCAACTCTATTTCCTTGGCGC | 0.409
TTTCTTCAACTCTATTTCCTTG | -0.969
TTATCCAGAGAGTCTCTCCTGG | -0.0866
TTAGTGTACTCTGAAGGCCTGA | -0.464
TAGTGGATTAACAGTGTCCCGC | -0.966
TAATCCTTTTCTCATCTGCTTT | -1.12
AACACTGAGAATCAAATCCTTT | -1.16
TTCTTTAGTCGCCTAATCCTTT | -1.13
TTTCATGTACCACATCTTCTGG | -0.423
TCATGTACCACATCTTCTGGGC | 0.653
TTTGGGAGCAGACATCTTCTTC | -0.722
TTCATGTACCACATCTTCTGGG | 0.0201

molecular target: TAAR8; experiment: as above; settings: shRNA

Sequence | sensor-assay potency score (higher = more potent)
TAATGGTTGATGAACTAGCCTT | -0.64
AAATCTATCAACACCCAGCCTT | -0.587
TTAGCTATAAGAAAAATCTTAC | -0.74
TCAATTAATATATCAACTGTAT | -0.769
TAATATATCAACTGTATACGGT | -0.194
